A short description of test [1]: CCTE_Simmons_MITO_basal_resp_rate: CCTE's HepG2 Seahorse XF Respirometric Screening Assay at Basal Respiratory State, Simmons Lab (AID 2284001). Conditions: actives raise or lower the signal. Summed up:
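HepG2 cells were given test chemicals at 7 concentrations, 125 nM to 100 uM final, and oxygen consumption rate was read every 6 min (3 min mix, 3 min measure) over 72 min. Basal-phase OCR was fitted bidirectionally against DMSO.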

Test [2] is described as follows: CCTE_Simmons_MITO_max_resp_rate: CCTE's HepG2 Seahorse XF Respirometric Screening Assay at Maximal Respiratory State [uncoupled], Simmons Lab (AID 2284002). The following applies: actives raise or lower the signal. The gist of the method:
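HepG2, Seahorse XF96, maximal OCR post-FCCP. Cpd 125 nM–100 uM final (7 conc), n=3 biological. Kinetic reads every 6 min (3 min mix/3 min measure) over 72 min; fit bidirectional vs DMSO.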

Test [3] is described as follows: CCTE_Simmons_MITO_inhib_resp_rate: CCTE's HepG2 Seahorse XF Respirometric Screening Assay at Inhibited Respiratory State [full ETC block], Simmons Lab (AID 2284006). Conditions: actives raise or lower the signal. The gist of the method:
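HepG2 oxygen consumption was measured by Seahorse XF after compound, FCCP, then rotenone/antimycin A injections. Seven concentrations from 125 nM to 100 uM (final) were tested, with 6-min kinetic reads over 72 minutes. Inhibited-state OCR was fitted bidirectionally against DMSO.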

In test [4] the target is Retinoic acid receptor RXR-alpha (Homo sapiens) (UniProt P19793). As to the kind of experiment: TOX21_TR_RXR_BLA_Agonist_Followup_ratio: Tox21 Thyroid Hormone Receptor beta Retinoid X Receptor alpha (RXRa) Agonism Beta-lactamase (BLA) Follow-Up Assay, Ratio (AID 2283968; active = hit-call score of the fitted dose curve at least 0.9, where 1 is the maximum). The gist of the method:
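RXRa-UAS-bla HEK293T cells, 5 h attachment at 37C/5% CO2, then 11 concentrations in triplicate for 16 h; 9-cis retinoic acid positive control. FRET-B/GCCF4-AM substrate 2 h at room temperature; 460:530 nm ratio, fitted for gain versus DMSO.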

The target of test [5] is Nucleoli Translocation, AR (gene 367) (UniProt P10275). The test can be described thus: UPITT_HCI_U2OS_AR_TIF2_Nucleoli_Antagonist: University of Pittsburgh U2OS Androgen Receptor-Transcriptional Intermediary Factor 2 (AR-TIF2) Antagonism High Content Imaging Assay for Nucleoli Translocation (AID 2283997; active = hit-call score of the fitted dose curve at least 0.9, where 1 is the maximum). The gist of the method:
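U2OS cells expressing RFP-tagged human AR and GFP-tagged TIF2 were imaged by high-content fluorescence microscopy for red AR signal in the nucleolar region. Compounds were screened at 20 uM final (0.2% DMSO), with activity fitted relative to DHT as baseline.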

For test [6] the target is unchanged. The test can be described thus: UPITT_HCI_U2OS_AR_TIF2_Nucleoli_Agonist: University of Pittsburgh U2OS Androgen Receptor-Transcriptional Intermediary Factor 2 (AR-TIF2) Agonism High Content Imaging Assay for Nucleoli Translocation (AID 2283998; active = hit-call score of the fitted dose curve at least 0.9, where 1 is the maximum). The gist of the method:
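RFP-AR / GFP-TIF2 cells; cpds diluted in serum-free medium; single-point screen 20 uM final (0.2% DMSO), actives confirmed in triplicate; conc-response 0.195–50 uM final (0.5% DMSO). Readout: nucleolar red fluorescence, positive direction vs DMSO.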

The target of test [7] is Ratio of Nucleoli Translocation and Cytoplasm, AR (gene 367) (UniProt P10275). The test can be described thus: UPITT_HCI_U2OS_AR_TIF2_Nucleoli_Cytoplasm_Ratio_Antagonist: University of Pittsburgh U2OS Androgen Receptor-Transcriptional Intermediary Factor 2 (AR-TIF2) Antagonism High Content Imaging Assay for Ratio of Nucleoli Translocation and Cytoplasm (AID 2283999; active = hit-call score of the fitted dose curve at least 0.9, where 1 is the maximum;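 also: antagonists lower the DHT-driven ratio of nucleolar to cytoplasmic red signal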). Summed up: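 U2OS cells co-expressing RFP-tagged human AR and GFP-tagged TIF2, antagonist mode with DHT as baseline. Nucleolar-to-cytoplasmic red fluorescence ratio imaged by high-content microscopy; final compound 20 uM (0.2% DMSO) primary, 0.195–50 uM (0.5% DMSO) concentration-response.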
Sequence of Ratio of Nucleoli Translocation and Cytoplasm, AR (gene 367) (P10275 whole entry, looked up): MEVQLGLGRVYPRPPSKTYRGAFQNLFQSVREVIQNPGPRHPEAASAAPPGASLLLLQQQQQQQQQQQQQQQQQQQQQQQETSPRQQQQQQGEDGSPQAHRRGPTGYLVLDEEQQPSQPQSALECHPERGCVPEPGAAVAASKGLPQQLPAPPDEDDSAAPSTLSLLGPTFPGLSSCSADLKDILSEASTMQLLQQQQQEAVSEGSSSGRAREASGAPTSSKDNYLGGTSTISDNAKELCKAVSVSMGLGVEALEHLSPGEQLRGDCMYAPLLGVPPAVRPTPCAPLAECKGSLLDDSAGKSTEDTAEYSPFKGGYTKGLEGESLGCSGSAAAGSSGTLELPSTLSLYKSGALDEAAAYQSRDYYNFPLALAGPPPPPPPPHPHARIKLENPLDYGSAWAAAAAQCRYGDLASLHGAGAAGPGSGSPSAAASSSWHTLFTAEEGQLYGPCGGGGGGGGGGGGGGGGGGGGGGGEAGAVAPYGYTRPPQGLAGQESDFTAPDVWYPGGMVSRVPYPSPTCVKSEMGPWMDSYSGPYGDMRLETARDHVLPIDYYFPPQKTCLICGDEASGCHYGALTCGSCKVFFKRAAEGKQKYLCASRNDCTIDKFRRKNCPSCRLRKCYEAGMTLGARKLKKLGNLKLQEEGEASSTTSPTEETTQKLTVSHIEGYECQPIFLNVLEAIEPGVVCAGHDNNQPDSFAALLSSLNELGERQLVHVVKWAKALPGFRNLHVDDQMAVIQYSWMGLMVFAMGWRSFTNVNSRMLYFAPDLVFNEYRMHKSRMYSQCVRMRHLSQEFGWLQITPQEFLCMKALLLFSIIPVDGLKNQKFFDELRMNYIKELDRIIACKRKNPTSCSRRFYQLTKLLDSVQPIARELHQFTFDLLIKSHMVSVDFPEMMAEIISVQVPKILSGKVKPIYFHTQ

Test [8] relates to DIO1 (gene 1733). The test can be described thus: CCTE_GLTED_hDIO1: CCTE's human Deiodinase 1 (DIO1) Inhibition Assay, Great Lakes Toxicology and Ecology Division (GLTED) Lab (AID 2283987; active = hit-call score of the fitted dose curve at least 0.9, where 1 is the maximum;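 also: isolated human DIO1 enzyme in a cell-free setup rather than cells; enzyme activity read as free iodide liberated from substrate via Sandell-Kolthoff colorimetry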). Summed up:
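Steps: human DIO1 enzyme plus test chemical, 3 h incubation; free iodide then quantified in a second Sandell-Kolthoff step by absorbance. DMSO served as negative control and baseline.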

A short description of test [9]: CCTE_Harrill_HTTr_Viability_DMEM_6hr: (Pilot) CCTE's 6-hour Cell Viability Assessment for the High-Throughput Transcriptomics (HTTr) Platform, in MCF-7 cells cultured in DMEM + 10% fetal bovine serum, Harrill Lab (AID 2283973). The gist of the method: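 MCF-7 cells in DMEM + 10% FBS, eight-point dilution series, 6 h exposure. Membrane integrity by propidium iodide exclusion with high-content imaging; bidirectional fit versus DMSO.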

The nature of test [10]: CCTE_Harrill_HTTr_Viability_DMEM_12hr: (Pilot) CCTE's 12-hour Cell Viability Assessment for the High-Throughput Transcriptomics (HTTr) Platform, in MCF-7 cells cultured in DMEM + 10% fetal bovine serum, Harrill Lab (AID 2283974). The gist of the method: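 MCF-7 cells in DMEM + 10% FBS exposed 12 h to an eight-point dilution series; membrane integrity scored by propidium iodide exclusion with high-content imaging, bidirectional fitting versus DMSO.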

A short description of test [11]: CCTE_Harrill_HTTr_Viability_DMEM_24hr: (Pilot) CCTE's 24-hour Cell Viability Assessment for the High-Throughput Transcriptomics (HTTr) Platform, in MCF-7 cells cultured in DMEM + 10% fetal bovine serum, Harrill Lab (AID 2283975). Summed up: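 MCF-7 cells in DMEM with 10% FBS exposed for 24 hours to an eight-point dilution series. Membrane integrity by propidium iodide exclusion with high content imaging; bidirectional fit against DMSO.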

The nature of test [12]: CCTE_Harrill_HTTr_Viability_PRF_DMEM_6hr: (Pilot) CCTE's 6-hour Cell Viability Assessment for the High-Throughput Transcriptomics (HTTr) Platform, in MCF-7 cells cultured phenol red-free DMEM + 10% charcoal-stripped fetal bovine serum, Harrill Lab (AID 2283976). The gist of the method: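 MCF-7 cells in phenol red-free DMEM with 10% charcoal-stripped FBS exposed 6 hours to an eight-point dilution series. Propidium iodide exclusion imaged; curves fitted bidirectionally against DMSO.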

Test [13] is described as follows: CCTE_Harrill_HTTr_Viability_PRF_DMEM_12hr: (Pilot) CCTE's 12-hour Cell Viability Assessment for the High-Throughput Transcriptomics (HTTr) Platform, in MCF-7 cells cultured in phenol red-free DMEM + 10% charcoal-stripped fetal bovine serum, Harrill Lab (AID 2283977). Summed up: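 MCF-7 cells in phenol red-free DMEM with 10% charcoal-stripped FBS exposed 12 hours to an eight-point dilution series. Viability assessed by high-content imaging of propidium iodide exclusion; bidirectional fit versus DMSO.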

The nature of test [14]: CCTE_Harrill_HTTr_Viability_PRF_DMEM_24hr: (Pilot) CCTE's 24-hour Cell Viability Assessment for the High-Throughput Transcriptomics (HTTr) Platform, in MCF-7 cells cultured in phenol red-free DMEM + 10% charcoal-stripped fetal bovine serum, Harrill Lab (AID 2283980). The gist of the method:
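MCF-7 cells in phenol red-free DMEM with 10% charcoal-stripped FBS, eight-point dilution series, 24 h exposure. Membrane integrity by propidium iodide exclusion with high content imaging; bidirectional fit vs DMSO.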

Test [15] in a line: CCTE_Harrill_HTTr_Apoptosis_DMEM_6hr: (Pilot) CCTE's 6-hour Apoptosis Assessment for the High-Throughput Transcriptomics (HTTr) Platform, in MCF-7 cells cultured in DMEM + 10% fetal bovine serum, Harrill Lab (AID 2283981). Summed up:
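Caspase-3/7 activation read by high content imaging with CellEvent Caspase 3/7 Green in MCF-7 cells (DMEM + 10% FBS), 6 h after dosing; eight-point dilution series. Bidirectional fitting relative to DMSO baseline.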

A short description of test [16]: CCTE_Harrill_HTTr_Apoptosis_DMEM_12hr: (Pilot) CCTE's 12-hour Apoptosis Assessment for the High-Throughput Transcriptomics (HTTr) Platform, in MCF-7 cells cultured in DMEM + 10% fetal bovine serum, Harrill Lab (AID 2283982). Summed up:
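MCF-7 cells in DMEM + 10% FBS, exposed 12 h to an eight-point dilution series; caspase-3/7 activation imaged with CellEvent Green. Bidirectional fit versus DMSO.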

A short description of test [17]: CCTE_Harrill_HTTr_Apoptosis_DMEM_24hr: (Pilot) CCTE's 24-hour Apoptosis Assessment for the High-Throughput Transcriptomics (HTTr) Platform, in MCF-7 cells cultured in DMEM + 10% fetal bovine serum, Harrill Lab (AID 2283983). The gist of the method:
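MCF-7 cells in DMEM + 10% FBS, eight-point dilution series, 24 h exposure. Caspase-3/7 activation imaged by high-content imaging with CellEvent Caspase 3/7 Green. Bidirectional curve fitting against DMSO baseline.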

A short description of test [18]: CCTE_Harrill_HTTr_Apoptosis_PRF_DMEM_6hr: (Pilot) CCTE's 6-hour Apoptosis Assessment for the High-Throughput Transcriptomics (HTTr) Platform, in MCF-7 cells cultured phenol red-free DMEM + 10% charcoal-stripped fetal bovine serum, Harrill Lab (AID 2283984). Summed up: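 MCF-7 cells in phenol red-free DMEM + 10% charcoal-stripped FBS, eight-point dilution series, 6 h exposure. Caspase-3/7 activation imaged by high-content imaging with CellEvent Caspase 3/7 Green; bidirectional fit versus DMSO baseline.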

Test [19] in a line: CCTE_Harrill_HTTr_Apoptosis_PRF_DMEM_24hr: (Pilot) CCTE's 24-hour Apoptosis Assessment for the High-Throughput Transcriptomics (HTTr) Platform, in MCF-7 cells cultured in phenol red-free DMEM + 10% charcoal-stripped fetal bovine serum, Harrill Lab (AID 2283986). The gist of the method:
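MCF-7 cells in phenol red-free DMEM with 10% charcoal-stripped FBS, exposed 24 h across an eight-point dilution series. Caspase-3/7 activation imaged with CellEvent Green by high content imaging; bidirectional fitting against DMSO.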

A short description of test [20]: TOX21_TR_RXR_BLA_Antagonist_Followup_viability: Viability Assessment in the Tox21 Thyroid Hormone Receptor beta Retinoid X Receptor alpha (RXRa) Antagonism Beta-lactamase (BLA) Follow-Up Assay (AID 2283979; active = hit-call score of the fitted dose curve at least 0.9, where 1 is the maximum). The gist of the method: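 RXRa-UAS-bla HEK293T cells seeded 2,500/well in phenol red-free DMEM with 2% charcoal-stripped FBS, attached 5 h, then exposed to compounds at 11 concentrations in triplicate for 16 h at 37C/5% CO2. Viability read by CellTiter-Glo ATP luminescence; bidirectional fit versus DMSO.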

Molecules are shown by their SMILES. Inconclusive results are not listed. Active and inactive are the calls of the source. The calls were made as follows, unless noted: active = hit-call score of the fitted dose curve at least 0.9, where 1 is the maximum; inactive = score below 0.9.

Sequence of Nucleoli Translocation, AR (gene 367) (P10275 whole entry, looked up): as above
Sequence of Retinoic acid receptor RXR-alpha (Homo sapiens) (P19793 whole entry, looked up): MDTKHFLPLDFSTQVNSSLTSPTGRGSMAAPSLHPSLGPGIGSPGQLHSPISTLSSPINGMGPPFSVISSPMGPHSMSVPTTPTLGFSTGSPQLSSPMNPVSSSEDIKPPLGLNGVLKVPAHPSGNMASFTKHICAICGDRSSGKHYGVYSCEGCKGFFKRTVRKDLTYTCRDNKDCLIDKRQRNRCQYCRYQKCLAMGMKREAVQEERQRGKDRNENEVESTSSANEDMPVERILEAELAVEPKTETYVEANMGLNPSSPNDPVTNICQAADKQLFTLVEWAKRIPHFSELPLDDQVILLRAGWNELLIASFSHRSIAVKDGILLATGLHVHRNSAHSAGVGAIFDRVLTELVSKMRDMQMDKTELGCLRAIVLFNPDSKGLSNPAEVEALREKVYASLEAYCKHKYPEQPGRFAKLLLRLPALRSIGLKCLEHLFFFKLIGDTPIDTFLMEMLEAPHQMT

On to `CCc1cc(C2=C(C(=O)O)N(c3ccccc3C(F)(F)F)S(=O)(=O)c3ccccc32)cc2c1OCO2`, for which the compound was called inactive in [1], in test [2] and in [3].

For `Cc1cc(Cc2ccc(N)c(C)c2)ccc1N`, the outcome in test [1] and in test [3] was inactive. Besides, the AC50 in test [2] was 50 µM (active).

Consider `Cc1occc(=O)c1O`, for which the outcome in [4] was inactive.

Regarding `Nc1nc(=S)c2[nH]cnc2[nH]1`, the compound was classed as inactive in [5] and in [6].

In the case of `CCOCCOCCO`, the compound was classed as inactive in [5], in test [6] and in [7].

For the compound `CCCCCCCCCCCCCCOS(=O)(=O)O`, the AC50 in test [8] is 85.7 µM (active).

For `Cc1ccc(C(C)(C)C)c(O)c1`, in test [1], the AC50 is 44.6 µM (active). Besides, the compound was classed as inactive in test [2] and in test [3].

As to `C=CCCCCCCCCCCCC`, the compound was classed as inactive in [5], in test [6] and in [7].

In the case of `Cc1c(C)c2c(c(C)c1O)CCC(C)(COc1ccc(CC3SC(=O)NC3=O)cc1)O2` (configuration not stated), the result in [9], in test [10], in [11], in [12], in test [13] and in test [14] was inactive. Also, the outcome in test [15], in [16], in test [17], in [18], in test [19] and in test [6] was inactive. Besides, the result in test [7] and in test [3] was inactive. The AC50 in test [8] is 85.9 µM (active); in [1] it was 3.22 µM (active); in test [2], 7.83 µM (active).

`Nc1nc(Cl)nc2c1ncn2[C@H]1C[C@H](O)[C@@H](CO)O1`: the result in test [9], in [10], in test [11], in test [12], in test [13] and in test [20] was inactive. For the same compound, the result in [14], in test [15], in test [16], in test [17], in test [18] and in test [19] was inactive.

Regarding `NCCOCCOCCN`, the compound was called inactive in test [5], in test [6] and in test [7].

As to `O=C(NS(=O)(=O)/C=C/c1cccs1)c1ccc(F)cc1Br`, in [5], the call was inactive.

Turning to `Cc1ccc(-c2cc(C(F)(F)F)nn2-c2ccc(S(N)(=O)=O)cc2)cc1`, the AC50 was 170 µM (active) in test [8] and 26.6 µM (active) in test [5]. Also, the call in test [6] and in test [7] was inactive.

As to `CC1=C(C)S(=O)(=O)CCS1(=O)=O`, the call in [5] and in test [6] was inactive.

For the compound `CCCCCCC(C=O)=Cc1ccccc1`, the result in test [1], in test [2] and in test [3] was inactive.

For `S=c1[nH]c2ccccc2s1`, the AC50 in [8] was 23.4 µM (active).

On to `O=C(Oc1ccccc1)c1cccc(C(=O)Oc2ccccc2)c1`, for which the outcome in test [5], in test [6] and in [7] was inactive.

As for `CC(C)(O)c1ccc(CNC(=O)c2cccnc2Oc2ccc(F)cc2)cc1`, the call in test [1] and in test [3] was inactive. For the same compound, the AC50 in test [2] was 18.6 µM (active).

As to `O=Cc1ccccc1C=O`, the AC50 in [8] is 49.3 µM (active). Besides, the compound was classed as inactive in test [5], in test [6] and in test [7].

For orientation: AC50 means the concentration at which the activity in the assay is half-maximal.

The record behind these values is PubChem BioAssay (EPA / NIEHS).
